Inconclusive results are not listed. Entries that show only a call come without a potency. Active and inactive are the calls of the source. Calls come from the whole dose curve; as a rule, active = well fitted inhibition curve with a large enough effect in the signal ratio in the repeat runs, with a control signal flat; inconclusive = weak or mixed curves, or effect the other way; inactive = flat fitted curve, though single readings scatter; the % refers to the signal ratio.
Potency is the fitted concentration of half-maximal effect.

The target of the assay is D(2) dopamine receptor (Homo sapiens) (UniProt P14416). In words: Dopamine D2 receptor (DRD2) small molecule antagonists, cell-based qHTS assay (AID 1963595). The conditions noted are these: HEK293-DRD2 cAMP HTRF antagonist mode; series mostly up to 92.4 µM. From the text: National Center for Advancing Translational Sciences [NCATS]
D(2) dopamine receptor (Homo sapiens), sequence (P14416 whole entry, looked up): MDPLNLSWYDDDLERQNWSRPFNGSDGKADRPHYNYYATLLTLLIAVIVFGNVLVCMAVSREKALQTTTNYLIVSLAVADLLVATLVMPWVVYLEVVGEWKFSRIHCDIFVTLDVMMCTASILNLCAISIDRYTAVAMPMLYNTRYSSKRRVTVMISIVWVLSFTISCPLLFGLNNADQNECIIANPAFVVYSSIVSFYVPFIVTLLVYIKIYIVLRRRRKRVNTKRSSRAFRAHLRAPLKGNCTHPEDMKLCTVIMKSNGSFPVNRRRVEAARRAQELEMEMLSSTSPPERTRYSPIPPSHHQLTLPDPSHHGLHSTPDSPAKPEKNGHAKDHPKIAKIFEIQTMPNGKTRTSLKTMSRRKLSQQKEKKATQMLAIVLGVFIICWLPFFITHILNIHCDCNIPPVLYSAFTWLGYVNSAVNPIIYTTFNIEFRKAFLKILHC
Division of Preclinical Innovation [DPI]
U.S. Environmental Protection Agency [EPA]
National Institutes of Environmental Health Sciences [NIEHS]
National Toxicology Program [NTP]
U.S. Food and Drug Administration [FDA]
DRD2 is the D2 subtype of the dopamine receptor, which is coupled to Gi subtype of G protein-coupled receptor. This G protein-coupled receptor inhibits adenylyl cyclase activity. The DRD2-HEK293 cell line stably expressing D2 dopamine receptor can be used for screening agonists and antagonists of interactions between D2 and its ligands. The Hek293-DRD2 cAMP assay is based on HTRF technology. It measures changes of cAMP accumulation in response to Gi coupled GPCR activation or inhibition.
Tox21 Assay Protocol Summary:
DRD2-Hek293 cells were dispensed at 600 cells/3uL/well in 1536-well white plates using a Multidrop Dispenser. After the assay plates were incubated at a 37 C/5% CO2 incubator for 24 h, 1 uL of Ro20-1724 at final concentration of 0.1 mM was transferred to the assay plate by a Flying Reagent Dispenser. Following Ro20-1724 addition, 23 nL of compound dissolved in DMSO, positive controls or DMSO only was added to the assay plates via Wako pintool station. The assay plates were incubated at room temperature for 10 min. Next, 1 uL of mixture of NKH477 (final concentration at 200 nM) and quinpirole (final concentration at 12 nM) was added into the plates. After the assay plates were incubated at room temperature for an additional 30 min, 2.5 ul/well of cAMP-d2 and 2.5 ul/well of anti-cAMP-cryptate were added respectively into the assay plates using a Flying Reagent Dispenser. The plates were incubated at room temperature for 1 h. The fluorescence intensity in the plates was measured at 340 nm excitation and 665 & 620 nm emission by an Envision plate reader.
In the case of `CC(=O)c1ccc[nH]1`, the Potency entry was “inactive”.
Take `C#C[C@]1(OC(C)=O)CC[C@H]2[C@@H]3CCC4=C/C(=N/O)CC[C@@H]4[C@H]3CC[C@@]21CC`: the Potency entry is “inactive”.
Take `CCOC(=O)c1ccc(C#Cc2ccc3c(c2)C(C)(C)CCS3)nc1`: the Potency entry is “inactive”.
Same read-out and setting: as for `CCC(Cl)CCC(Cl)C(Cl)CC(Cl)C(Cl)C(Cl)CCl` (stereo not given), the entry is “inactive”.
The same measure, in the same setting: the same measure for `CCc1cc(Cc2cc(CC)c(N)c(CC)c2)cc(CC)c1N`: 54.5 µM (active); for `O=C(O)/C=C/c1ccc(O)c(O)c1`: “inactive”.
Still for that read-out and setting: the same measure for `CC(C(=O)O)c1ccc(C(=O)c2cccs2)cc1` (stereo not given): “inactive”; for `CN(C)C(=O)Oc1cccc([N+](C)(C)C)c1`: “inactive”.
Regarding `CC(=O)Nc1cccc(N)c1`, the Potency result is “inactive”.
The same measure, in the same setting: as for `c1ccc(-c2ccccn2)nc1`, the entry is “inactive”; as for `CC(=O)[C@H]1[C@H](C#N)C[C@H]2[C@@H]3CC=C4C[C@@H](O)CC[C@]4(C)[C@H]3CC[C@@]21C`, “inactive”; as for `CCOC(C)OCC`, “inactive”.
Same read-out and setting: the same measure for `Cc1ccc(C(N)=O)cc1N`: “inactive”.
With `CCCCCCC(O)CCCCCCCCCCC(=O)O` (stereo not given), the Potency result was “inactive”.
`COCCc1ccc(OCC2CO2)cc1` (stereo not given): the Potency entry is “inactive”.
On the same count and under the same terms, the same measure for `CC(=O)OC(C(=O)c1ccccc1)c1ccccc1` (stereo not given): “inactive”.
Still for that read-out and setting: the same measure for `CCCCCCCC/C=C\CCCCCCCC(=O)OCCOC(=O)CCCCCCC/C=C\CCCCCCCC`: “inactive”; for `NC(=O)c1ccccc1`: “inactive”.
Still for that read-out and setting: the same measure for `CCOc1ccc(O)cc1`: “inactive”.
Regarding `COC(=O)Nc1nc2ccc(C(=O)c3cccs3)cc2[nH]1`, the Potency entry is “inactive”.
Take `CC(C)[C@H]1CC[C@H](C)C[C@@H]1O`: the Potency entry is “inactive”.
`COC(C)=O`: the Potency entry was “inactive”.
On the same count and under the same terms, as for `C[C@]12CCC(=O)C=C1C=C[C@@H]1[C@@H]2CC[C@@]2(C)[C@H]1CC[C@@]21CCC(=O)O1`, the entry is “inactive”.
For `Cc1cc(O)c2ccccc2c1O`, the Potency entry was “inactive”.
The same measure, in the same setting: the same measure for `Cn1c(=O)c2c(ncn2CC2OCCO2)n(C)c1=O`: “inactive”; for `Cc1cc(NS(=O)(=O)c2ccc(N)cc2)no1`: “inactive”.
Same read-out and setting: as for `CC1CCC(=O)C1=O` (stereo not given), the entry is “inactive”; as for `CC1=C(C(=O)O)N2C(=O)[C@@H](NC(=O)[C@H](N)c3ccccc3)[C@H]2SC1`, “inactive”; as for `CCC(C)c1cc(C(C)(C)C)c(O)c(C(C)(C)C)c1` (stereo not given), “inactive”.
With `C[C@@]12CCC[C@H]1[C@@H]1CC[C@H]3C[C@@H](O)CC[C@]3(C)[C@H]1CC2`, the Potency result is “inactive”.
Regarding `COC(=O)c1ccc(C(=O)OC)c(C(=O)OC)c1`, the Potency result is “inactive”.
As for `CN1CCN(CCC(=O)N2c3ccccc3Sc3ccc(C(F)(F)F)cc32)CC1`, the Potency result was “inactive”.
Take `C=C[C@](C)(O)CC[C@@H]1[C@@]2(C)CCCC(C)(C)[C@@H]2CC[C@@]1(C)O`: the Potency is 43.3 µM (active).
Same read-out and setting: the same measure for `CCCCCCCCCCCCSC#N`: “inactive”.
The same measure, in the same setting: the same measure for `Cc1ccc(Cl)cc1N`: “inactive”; for `CCOC(=O)CC(=O)C(=O)OCC`: “inactive”; for `O=C(O)CCn1c2c(c3ccccc31)C[C@H](NS(=O)(=O)c1ccc(F)cc1)CC2`: “inactive”.
Same read-out and setting: the same measure for `CC(C)CCOCc1ccccc1`: “inactive”.
Turning to `O=S(=O)(O)c1cc(S(=O)(=O)O)c2ccc3c(S(=O)(=O)O)cc(S(=O)(=O)O)c4ccc1c2c43`, the activity change, negative = inhibition is -2.86% [at 18.9 µM] (inactive).
Regarding `COP(=O)(OC)OC(c1ccc(Cl)cc1)P(=O)(OC)OC` (stereo not given), the Potency result was “inactive”.

The values are drawn from PubChem BioAssay (Tox21).
